Screens: PubChem BioAssay, National Center for Advancing Translational Sciences (NCATS)
Rab9 promoter act = qHTS Assay for Rab9 Promoter Activators. Huh7 Rab9 promoter-luciferase reporter, luminescence, 24 h. Potency, µM (doses to about 9.22 µM), for the others: at the top dose activation, negative = inhibition, actives largely listed as activators. 320,000 compounds, 2.8% hits. AID 485297, 2010; note: % of control where 0% means no effect; nearly all actives have a fitted effect of over 60% in size
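Quantitative HTS format; Huh7 Rab9-luciferase reporter cells (1500/well) receive compound 2 h post-plating, incubate 24 h at 37 °C, then get luciferase reagent for 10 min before luminescence reading.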
FLuc modulator = qHTS profiling assay for firefly luciferase inhibitor/activator using purifed enzyme and Km concentrations of substrates (counterscreen for miR-21 project) | Potency, µM (highest dose often 57.5 µM), for inactives: at the highest dose activity change, negative = inhibition, most hits filed as inhibitors | 360,000 compounds, 6.9% hits | AID 588342, 2011 | purified FLuc, Km substrates, luminescence inhibition;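 note: plate controls were vehicle for no effect and reference inhibitor for full effect; nearly all actives have a fitted effect of over 55% in size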
Target sequence (P08659 whole entry, looked up): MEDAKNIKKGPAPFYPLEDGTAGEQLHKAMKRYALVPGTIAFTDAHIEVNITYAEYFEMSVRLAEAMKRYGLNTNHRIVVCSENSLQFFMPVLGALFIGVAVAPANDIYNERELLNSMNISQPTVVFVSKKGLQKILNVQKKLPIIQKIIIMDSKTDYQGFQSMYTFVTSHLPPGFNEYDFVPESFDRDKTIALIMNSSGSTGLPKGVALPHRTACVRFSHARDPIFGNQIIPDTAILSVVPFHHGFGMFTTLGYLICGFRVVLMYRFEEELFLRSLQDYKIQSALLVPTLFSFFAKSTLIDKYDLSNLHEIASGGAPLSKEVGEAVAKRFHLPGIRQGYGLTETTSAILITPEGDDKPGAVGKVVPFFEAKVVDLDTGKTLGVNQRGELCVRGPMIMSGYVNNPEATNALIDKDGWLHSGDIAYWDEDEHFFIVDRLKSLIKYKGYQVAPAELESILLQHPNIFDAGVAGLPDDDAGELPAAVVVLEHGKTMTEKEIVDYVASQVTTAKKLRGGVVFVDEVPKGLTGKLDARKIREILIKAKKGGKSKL
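Purified P. pyralis luciferase (10nM final) with 10uM D-luciferin and 10uM ATP (Km levels) in 50mM Tris acetate pH 7.5, 10mM Mg acetate, 0.01% Tween-20, 0.05% BSA; qHTS 6-point titration, ~60 µM downward; luminescence read.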
ELG1 genotoxic = qHTS screen for small molecules that induce genotoxicity in human embryonic kidney (HEK293T) cells expressing luciferase-tagged ELG1 | HEK293T ELG1-luciferase reporter, luminescence, 16 h | Potency, µM (titrated, usually from 46 µM), without a hit: at the top dose activity change, positive = activation, most hits filed as activators | 330,000 compounds, 1.3% hits; note: % of control where 0% means no effect; nearly all actives have a fitted effect of over 60% in size
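ELG1-luciferase HEK293T cells, 2,000/well; compound pinned in; 16 hr, 37 °C, 5% CO2; ONE-Glo, 30 min RT; luminescence on CCD imager.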
SMN2 splice up = qHTS Assay for Enhancers of SMN2 Splice Variant Expression; HEK293 SMN2-luciferase splicing reporter, luminescence, 30-36 h; Potency, µM (doses to about 46.1 µM), without a hit: at the top dose activity change, positive = activation, hits mostly activators; 210,000 compounds, 2.8% hits; note: % of control where 0% means no effect; nearly all actives have a fitted effect of over 55% in size
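qHTS luciferase splicing reporter: luminescence rises when SMN2 exon 7 is included in transfected HEK293 cells. Compound exposure lasted 30-36 h at 37C, with 4.5 mM final sodium butyrate as control, followed by a ONE-Glo read.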
NPC1 promoter act = qHTS Assay for NPC1 Promoter Activators; Huh7 NPC1 promoter luciferase reporter, 24 h; 320,000 compounds, 2.4% hits; AID 485313, 2010; Potency, µM (top dose mostly 9.22 µM), without a hit: at the highest dose activation, actives largely listed as activators; note: % of control where 0% means no effect; nearly all actives have a fitted effect of over 60% in size
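Luminescence from an NPC1 promoter-driven luciferase reporter in stably transfected Huh7 cells was measured after 24 h compound treatment at 37 °C, followed by 10 min ambient incubation with luciferase detection reagent.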
Starred values were filed as active, the others as inactive; ? = inconclusive; · = no result shown; [ ] = another dose, or the depositor's remark. Rows were chosen to be rich in hits. Some 7.4% of all compounds tested hit in one or more screens of this group. Calls come from the whole dose curve; as a rule, active = well fitted curve in the direction sought with a large enough effect; inconclusive = small, poorly fitted or top-dose-only effect, or another doubt; inactive = no such curve, though single readings can be large; an effect the other way counts as inactive or inconclusive. Potency is the fitted concentration of half-maximal effect.

SMILES | Rab9 promoter act | FLuc modulator | ELG1 genotoxic | SMN2 splice up | NPC1 promoter act
O=C(Nc1ccc2snnc2c1)Nc1cccc2ccccc12 | 4.3% | 21.3µM* | -0.9% | -7.9% | -3.9%
Cc1ccc(C2C3=C(CC(C)(C)CC3=O)N(CCN3CCOCC3)C3=C2C(=O)CC(C)(C)C3)cc1 | 3.55µM* | -9.1% | -1.9% | -7.6% | -3.4%
COCCNS(=O)(=O)c1ccc(-c2ccc(Cl)cc2)cc1 | -12.7% | -9.3% | 2.3% | · | -0.3%
C=C(C(C)=O)C(O)c1ccc(C(F)(F)F)cc1 (stereo unspecified) | · | · | · | -0.4% | ·
CNS(=O)(=O)c1cn(CC(=O)N2CCN(c3ccccc3OC)CC2)cc1S(=O)(=O)NC | · | -3.2% | · | · | ·
COc1cc(OC)cc(C(=O)NCC(=O)Nc2ccc(C)c(Cl)c2)c1 | -5.3% | -2.2% | 2.7% | · | 0.0%
COc1ccc(C(=O)Oc2ccc(C(=S)N3CCOCC3)cc2)cc1 | -3.9% | 21.3µM* | 0.2% | · | -3.1%
CC(=O)Nc1cccc(C(=O)/C=C/c2cccs2)c1 | ? | 13.5µM* | 0.3% | 8.2% | 23.2%
Sc1ccc2ccccc2c1CNCc1ccccc1 | · | · | · | -4.0%[9.22 µM] | ·
CCn1c(=S)[nH]c2cc(S(=O)(=O)N3CCCCC3)ccc21 | -3.5% | 7.3% | 9.2µM* | · | -2.6%
O=C(NCCc1nc2ccccc2n1Cc1c(F)cccc1Cl)c1ccco1 | · | -12.5% | · | -38.3% | ·
CCOC(=S)SCc1cn2ccc(C)cc2n1 | -0.4% | 23.9µM* | 0.1% | -31.4% | -3.6%
Nc1ccc2oc(-c3cccs3)nc2c1 | 3.55µM* | 12µM* | 9.2µM* | · | 3.16µM*
Cc1cc(N2CCN(C(=O)c3ccco3)CC2)n2ncc(-c3ccccc3)c2n1 | 3.55µM* | 12µM* | 2.2% | 12.9% | ?
CC(/C=C1\SC(=S)N(CCCC(=O)Nc2ccc(C(=O)O)cc2)C1=O)=C\c1ccccc1 | 27.8% | 13.5µM* | 15.7% | -3.9% | 16.7%
CCOC(=O)N1CCC(NC(=O)Cn2ncc3c4ccccc4n(C)c3c2=O)CC1 | 12.4% | 19µM* | 8.7% | 6.7% | 10.7%
O=C(Nc1ccc(COc2ccccc2)cc1)Nc1cccc(C(=O)O)c1 | 2.82µM* | 0.849µM* | 10.5% | · | ?
O=C(CSc1nc2c([nH]c3ccccc32)c(=O)n1-c1ccccc1)Nc1ccc2c(c1)OCO2 | · | -9.2% | · | · | ·
O=C(O)c1cc(-c2ccccc2)nn1Cc1ccccc1 | · | ? | · | 1.4% | ·
Cc1cc(C)c(C#N)c(SCc2nc3ccccc3[nH]2)n1 | ? | ? | 23.1µM* | 10µM* | 17.2%
CCOC(=O)CNC(=O)CSc1nnc(SCC(=O)NCC(=O)OCC)s1 | 3.2% | -3.3% | 4.7% | -31.9% | 1.6%
COc1ccc(-c2csc(Nc3ncccc3C)n2)cc1OC | ? | -2.7%[2.3 µM] | 13.6% | ? | ?
O=C(Nc1cc(C(F)(F)F)ccc1Cl)c1noc2c1CCCCC2 | · | ? | · | 12.4% | ·
COc1ccc(/C=N/Nc2nc3ccccc3[nH]2)c(OC)c1OC | ? | 1.51µM* | ? | · | ?
O=C(N/N=C/c1ccco1)c1ccncc1 | -3.4% | -5.0% | 4.6% | -8.7% | 1.2%
SMILES | Rab9 promoter act | FLuc modulator | ELG1 genotoxic | SMN2 splice up | NPC1 promoter act
CCCNC(=O)c1cccc(COc2ccccc2OC)c1 | 3.55µM* | 5.36µM* | ? | 14.1µM* | 1.41µM*
O=C(CSc1nnc(NC(=O)c2ccc(F)cc2)s1)NCc1ccco1 | 3.55µM* | 1.9µM* | ? | · | 1.58µM*
CC1Cc2ccccc2N1C(=O)COC(=O)/C=C/c1ccc(F)cc1 (stereo unspecified) | -0.6% | 4.0% | 0.7% | · | -6.9%
C[C@@H]1CC=C[C@H]2[C@H]1C(=O)N(Cc1ccccc1)[C@H]2c1ccc(-c2ccc(F)cc2)cc1F | -6.7% | 3.2% | -4.9% | · | -9.0%
COCCCN1C(=O)c2oc3ccccc3c(=O)c2C12C(=O)N(C)c1ccccc12 (stereo unspecified) | · | -0.3% | · | -5.8% | ·
Clc1ccc(-c2noc(-c3cccnc3N3CCN(c4ccccc4)CC3)n2)cc1 | · | 2.3% | · | · | ·
O=c1[nH]c(COc2ccc(Cl)cc2Br)nc2ccccc12 | 2.82µM* | 6.01µM* | ? | · | 2.82µM*
O=C(NCCN1CCOCC1)c1sc2cc(Cl)ccc2c1Cl | 0.0% | -16.3% | 16.0% | · | 1.3%
CNc1ccccc1C(=O)N1CCc2c([nH]c3ccccc23)C1=O | · | · | · | -1.5% | ·
S=C(Nc1ccc(Cl)cc1)N1CCN(Cc2ccccc2)CC1 | 2.4% | 19µM* | -3.3% | -10.2% | -2.8%
CC(C)(C)c1ccc(S(=O)(=O)N2CCN(Cc3noc(CCC(=O)N4CCCCC4)n3)CC2)cc1 | · | -9.6% | · | · | ·
COC(=O)c1c(C)[nH]c(O)c1C=Nc1ccc(Oc2ccccc2)cc1 | 29.4% | ? | -0.9% | -6.8% | -0.6%
CCOc1cc(/C=N/Nc2ncnc(Cl)c2N)ccc1O | 22.2% | 10.7µM* | ? | 23.0% | 16.1%
CCSc1nnc(NC(=O)/C=C/c2ccco2)s1 | 3.98µM* | -8.1% | ? | 11.2µM* | ?
Cc1ccc(C(=O)Cn2nc(C(=O)O)c3ccccc3c2=O)cc1C | 13.5% | 6.75µM* | 0.9% | · | 3.8%
CC(C)c1nn2c(=O)cc(COC(=O)C3CCCCC3)nc2s1 | · | 23.9µM* | · | · | ·
Cc1cccn2c(=O)c3cc(C(=O)NC(C)C)n(C)c3nc12 | · | -2.7% | · | · | ·
CCCOc1ncnc2c1[nH]c1ccc(C)cc12 | ? | 1.2µM* | ? | · | 2.82µM*
Cc1ccc(C)c(-c2csc(-c3cccnc3)n2)c1 | -0.3% | ? | -2.8% | · | 8.1%
CCOc1ccc(C(=O)NCCc2csc(-c3cccc(C)c3)n2)cc1 | · | 16.9µM* | · | · | ·
O=C(Nc1onc2c1CCCC2)c1ccc(Cl)cc1 | · | 1.9µM* | · | 8.91µM* | ·
COc1c(C)cc(Br)cc1C(=O)NC(=S)Nc1ccc(Cl)c(C(=O)O)c1 | 19.5% | 23.9µM* | 9.5% | · | 15.3%
Cc1ccc(C)c(Nc2nnc(-c3ccc(C)c(S(=O)(=O)NCC4CCCO4)c3)c3ccccc23)c1 (stereo unspecified) | · | 2.2% | · | -0.5% | ·
COc1ccc(-n2nc([N+](=O)[O-])c(=NCc3cccnc3)n2O)cc1 | 2.82µM* | ? | ? | 25.6% | 3.55µM*
O=C(c1cc2ccccc2o1)c1cccs1 | 2.82µM* | 10.7µM* | 15.6% | ? | 3.55µM*
COc1ccc(-n2ccnc(NCc3cccs3)c2=O)cc1 | · | -13.4% | · | · | ·
COc1ccc2oc(C(=O)NC(C)(C)C)c(C)c2c1 | 3.98µM* | 15.1µM* | ? | 12.6µM* | ?
